Bioassay records (PubChem)
Sampled rows, rich in hits. Any-hit rate of the full collection: about 19%.
Pf growth 96h – P. falciparum growth inhibition at 96 hours; P. falciparum luciferase reporter growth, 96 h; Potency, µM (top dose mostly 28.7 µM), hits mostly inhibitors; hit rate 6.9% among 320,000
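Erythrocytes infected with luciferase-expressing P. falciparum were dispensed at 2% hematocrit and 0.05% parasitemia (final), then incubated with compounds 96 hours at 37 C in 5% CO2. Luminescence after detection reagent addition reported growth.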
LASV entry inh – inhibitors of Lassa virus binding or cell entry; Potency, µM (highest dose often 37.9 µM), usual class: inhibitors; hit rate 1.2% among 300,000; Lassa virus pseudotype entry inhibition, cell reporter; calls by dose curve; tested in HEK293 cells; also: nearly all actives have a fitted effect of over 50% in size
MARV entry inh – blocks Marburg virus binding to or entry into cells; Marburg virus pseudotyped entry inhibition, cell reporter; Potency, µM (titrated, usually from 37.8 µM), most hits filed as inhibitors; hit rate 1.8% among 300,000; AID 540276; calls by dose curve; tested in HEK293 cells
Shiga toxin inh – Shiga toxin inhibition; Vero cells, Shiga toxin protein synthesis inhibition reporter; hit rate 9.2% among 290,000; inhibition, % at 38.7 µM; AID 2315; in the data active = inhibition mostly above about 28%, no sharp cut-off; inactive = mostly below about 43%
CHX counter – affects cycloheximide protein synthesis inhibition readout, counter-screen. cell reporter, cycloheximide protein synthesis inhibition counterscreen. hit rate 12% among 300,000. max response, %. AID 2314; in the data active = max response mostly above about 13%, no sharp cut-off; inactive = mostly below about 14%; also: read at 38.3 µM for the half of the compounds with a filed dose
Pf growth 48h – inhibits P. falciparum growth in the first generation, 48 h | AID 504832 | P. falciparum luciferase growth in erythrocytes, 48 h | Potency, µM (doses to about 28.7 µM), most hits filed as inhibitors | hit rate 5.9% among 310,000
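First compound was added to culture medium, then infected red cells at 0.1% parasitemia and 2% hematocrit (final). After incubation at 37 C under 5% CO2, luciferase detection reagent was dispensed and light output recorded.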
Each line names hits and unclear results; the compound was inactive in the other large screens. Unless noted, calls follow the shape of the dose curve; as a rule, active = well fitted inhibition curve with a large enough effect; inconclusive = small, poorly fitted or top-dose-only effect, or another doubt; inactive = no such curve, though single readings can be large or run the other way.

Cc1cc(/C=C(\C#N)C(=O)NCc2cccs2)c(C)n1-c1ccc([N+](=O)[O-])cc1	Pf growth 96h inconclusive, MARV entry inh inconclusive, Pf growth 48h 2.33µM
CCCN1CCc2c(sc3nc(SCC)n(-c4ccccc4)c(=O)c23)C1	Pf growth 96h 0.26µM, LASV entry inh inconclusive, MARV entry inh inconclusive, Pf growth 48h 1.3µM
Cc1ccc(O)c(NC(=S)NC(=O)c2ccccc2Cl)c1	LASV entry inh inconclusive, MARV entry inh inconclusive, CHX counter 17
Nc1[nH]nc2nc(NCc3ccccc3)c3c(c12)CCN(Cc1ccccc1)C3	Pf growth 96h inconclusive, LASV entry inh 13µM, MARV entry inh inconclusive
COc1ccc(/C=N/NC(=O)C(N)=O)c(OC)c1OC	none
COc1ccc(C2=CSC3=C(C(=O)c4cccc(S(=O)(=O)N(C)C)c4)CCN23)cc1	Pf growth 96h 8.3µM (no result: Pf growth 48h)
COC(=O)c1ccc(C(c2c(C)n(C)n(-c3ccccc3)c2=O)c2c(C)n(C)n(-c3ccccc3)c2=O)cc1	Pf growth 96h 6.57µM, Pf growth 48h inconclusive (no result: LASV entry inh, MARV entry inh, Shiga toxin inh)
Cc1nc2sc(C(c3ccco3)N3CCN(C(c4ccccc4)c4ccccc4)CC3)c(O)n2n1 (stereo not drawn)	Pf growth 96h inconclusive, Pf growth 48h 1.7µM (no result: LASV entry inh)
COc1ccc2c(Cl)c(C(=O)NCCCn3ccnc3)sc2c1Cl	Pf growth 96h inconclusive, Pf growth 48h 10µM
CNC(=O)c1c(NC(=O)c2ccc(S(=O)(=O)N3CCC(C)CC3)cc2)sc2c1CCC2	none (no result: Pf growth 96h, MARV entry inh, Shiga toxin inh, CHX counter, Pf growth 48h)
O=C(CCn1cccc1)Nc1ccc(F)cc1	MARV entry inh inconclusive (no result: Pf growth 48h)
CC(=O)c1cc2c(cc1NS(=O)(=O)c1ccccc1)OCO2	none (no result: Pf growth 48h)
CCCOC(=O)c1ccc(NC(=O)c2ccoc2C)cc1	Shiga toxin inh 88, CHX counter 41
COc1ccccc1NC(=O)CSc1ccc2nnc(-c3ccccn3)n2n1	Pf growth 96h inconclusive (no result: LASV entry inh, MARV entry inh)
COCCn1c(SCC(=O)Nc2ccccc2OC)nc2ccccc2c1=O	none (no result: LASV entry inh, MARV entry inh)
COc1ccc(CN2CCN(C(c3ccc(F)cc3)c3ccc(F)cc3)CC2)c(OC)c1OC	Pf growth 96h 6.7µM, Pf growth 48h 9.5µM (no result: LASV entry inh, MARV entry inh, Shiga toxin inh, CHX counter)
Fc1ccc(C(c2nnnn2C2CCCCC2)N2CCCC2)cc1 (stereo not drawn)	Pf growth 48h 13µM (no result: LASV entry inh, MARV entry inh)
COC(=O)C(O)(c1ccc(N=Cc2ccccc2O)c(C)c1)C(F)(F)F (stereo not drawn)	none
CCC1(c2ccc(F)cc2)NC(=O)N(CC(=O)NCc2ccccc2Cl)C1=O (stereo not drawn)	none (no result: LASV entry inh, MARV entry inh)
NC(=O)/C=C\C(=O)Nc1cccc(C(F)(F)F)c1	LASV entry inh inconclusive, MARV entry inh 9.2µM
CCc1ccc(CNC(=O)Cc2ccc(NC(=O)N3CCSc4ncccc43)cc2)cc1	none (no result: Pf growth 96h, MARV entry inh, Shiga toxin inh, CHX counter, Pf growth 48h)
CN(C=[N+](C)C)c1cccc2c1C(=O)c1ccccc1C2=O	LASV entry inh inconclusive, MARV entry inh inconclusive
CC(C)CNC(=O)COC(=O)c1c2c(nc3ccccc13)/C(=C/c1cccs1)CC2	Pf growth 96h inconclusive, LASV entry inh inconclusive, MARV entry inh inconclusive, Shiga toxin inh 56, CHX counter 25, Pf growth 48h inconclusive
COc1ccc(N2CCN(c3nc(NC(C)(C)C)nc(N4CCCCC4)n3)CC2)cc1	LASV entry inh inconclusive, MARV entry inh inconclusive, Pf growth 48h 1.85µM (no result: Pf growth 96h)
CCN(CC)S(=O)(=O)c1ccc(Cl)c(NC(=O)COC(=O)c2ccc(O)cc2)c1	Pf growth 96h 4.7µM, Pf growth 48h inconclusive
COc1ccccc1NC(=O)Nc1ccc(Cl)c(S(=O)(=O)Nc2ccccc2OC)c1	Pf growth 96h inconclusive, LASV entry inh inconclusive, MARV entry inh inconclusive
COc1ccc(CCN=C(N)C(C)c2ccccc2)cc1OC (stereo not drawn)	none
O=C(Nc1ccccc1-c1nc2ccccc2[nH]1)c1ccc(N2C(=O)CCC2=O)cc1	Pf growth 96h inconclusive, MARV entry inh inconclusive, Pf growth 48h inconclusive
NS(=O)(=O)c1ccc(N=Nc2c(-c3ccccc3)[nH]n(-c3nc(-c4ccccc4)cs3)c2=O)cc1	LASV entry inh inconclusive, MARV entry inh 22µM
CN(C)CCC(=O)c1ccc2c(c1)OCO2	CHX counter 24.3
O=C(COC(=O)c1cc(Br)ccc1O)NNC(=O)c1ccc(Cl)cc1	none (no result: Shiga toxin inh, CHX counter)
OCCC1CN(CCCc2ccccc2)CCN1CCc1ccccc1 (stereo not drawn)	Pf growth 96h 10.4µM, MARV entry inh inconclusive, Pf growth 48h inconclusive (no result: Shiga toxin inh)
C=CCn1c(SCC(=O)Nc2cccnc2Cl)nnc1-c1ccc(C(C)(C)C)cc1	Pf growth 96h inconclusive, CHX counter 13.0
COc1ccc(CCNC(=O)c2cc3c(=O)oc4ccc(C)cc4c3s2)cc1OC	none (no result: Pf growth 96h, Shiga toxin inh, CHX counter, Pf growth 48h)
O=C(NCCC1=CCCCC1)NC1CCCCC1	LASV entry inh inconclusive, Shiga toxin inh 72.4, CHX counter 44.5
CCC(=O)NC(=S)Nc1ccc(-c2nc3ccccc3s2)cc1	Shiga toxin inh 69, CHX counter 49
Cc1nc(C(=O)NCc2ccccc2)sc1C1(C)CC(c2cccc([N+](=O)[O-])c2)=NO1 (stereo not drawn)	Pf growth 96h inconclusive, Pf growth 48h inconclusive (no result: LASV entry inh, MARV entry inh)
C=CCSc1nnc(Cc2c(C)[nH]c3ccccc23)o1	Pf growth 96h 8.3µM (no result: LASV entry inh, MARV entry inh)
CCN(CC)Cc1c(O)ccc2occ(C(=O)c3ccc(OC)cc3)c12	Pf growth 96h inconclusive, LASV entry inh inconclusive, MARV entry inh inconclusive, CHX counter 15.0
Cc1ccc(-c2nc(CS(=O)CC(=O)NCCN3CCCC3)c(C)o2)cc1 (stereo not drawn)	none (no result: LASV entry inh, Pf growth 48h)
Cc1ccc(-c2cc(C(=O)Nc3ccc(S(=O)(=O)Nc4ncccn4)cc3)[nH]n2)c(O)c1C	Pf growth 96h 9.3µM, Pf growth 48h inconclusive
CC(=O)c1cccc(NC(=O)c2sc3nc4n(c(=O)c3c2C)CCCCC4)c1	LASV entry inh inconclusive
Cc1cc(NC(=O)C2CCCC2)n(-c2nc3ccccc3[nH]2)n1	Pf growth 96h 10.4µM, Pf growth 48h 8.28µM
CCCC1S/C(=N/N=C/c2cccs2)NC1=O (stereo not drawn)	MARV entry inh inconclusive
COc1nc(-c2ccccc2)ccc1-c1noc(C)n1	Shiga toxin inh 72, CHX counter 62 (no result: Pf growth 96h)
COc1ccc(CCNC(=O)CS(=O)Cc2nc(-c3cccs3)oc2C)cc1OC (stereo not drawn)	Pf growth 96h 8.3µM, Pf growth 48h inconclusive
Cc1oc(-c2ccc(Cl)cc2)nc1CS(=O)CC(=O)NCCCN1CCOCC1 (stereo not drawn)	Pf growth 96h inconclusive (no result: LASV entry inh, MARV entry inh)
CCOc1ccccc1Oc1cn[nH]c1-c1ccc(O)cc1O	Pf growth 96h 9.28µM, LASV entry inh inconclusive, MARV entry inh inconclusive, Pf growth 48h 8.28µM
CCc1cc(=O)oc2c3c(cc(OCC(=O)NCc4ccncc4)c12)OC(C)(C)CC3	Pf growth 96h inconclusive, Pf growth 48h 10µM (no result: LASV entry inh, MARV entry inh)
CC1CCN(S(=O)(=O)c2ccc(C(=O)NCc3ccco3)cc2)CC1	Pf growth 48h 2.08µM
COc1ccc(NC(=S)NC2CCCCCC2)c(OC)c1	Shiga toxin inh 48, Pf growth 48h inconclusive
O=C1c2ccccc2C(=O)c2c1ccc(C(=O)N1CCCCC1)c2NCCO	none
